The panel holds about 83,000 compounds, 20% with a hit somewhere; the sample as a whole holds those more often.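 Single-concentration screen, 48 h exposure, 96-well plates. Endpoint: percent growth. Below 10 = active.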 Unmarked numbers belong to inactive results. Calls of active or inactive are those of the source.
tested on: MDA-MB-468 breast; assay: NCI-60 one-dose screen, 48 h (100 = growth as untreated, 0 = no growth, -100 = all killed); conditions: 10 µM unless noted

**Q.** For `N=c1c2c(=N)n3c(nc2nc2n1-c1ccccc1Sc1ccccc1-2)sc1cc(Cl)ccc13`, which growth is on record?
**A.** Its growth is -11.8% (active).

**Q.** For `COc1cc(OC)c(/C=C/C(=O)c2ccc(Nc3ncnc4ccccc34)cc2)c(OC)c1`, which growth is on record?
**A.** The growth was -34.8% (active).

**Q.** `CCCCSC1=C(Cl)CN(c2ccccc2)C1=O` was tested. Which growth did it give?
**A.** Its growth is 84.6%.

**Q.** `Cc1ccc(NS(=O)(=O)c2ccc(-c3cnc(C4CC4)o3)cc2)cc1C` was tested. Which growth did it give?
**A.** The growth was -25.6% (active).

**Q.** How did the growth turn out when `O=C(Nc1cccc(Cl)c1)c1cc([N+](=O)[O-])ccc1O` was run?
**A.** Its growth is 31.3%.

**Q.** How did the growth turn out when `CCN1C(=O)N(c2ccccc2)C2NC(=S)N(/N=C/C=C/c3ccccc3)C21` (stereo not given) was run?
**A.** Its growth is 5.41% (active).

**Q.** `Cc1cc(C)c2nc(C)c(C)[n+]([O-])c2c1` was tested. Which growth did it give?
**A.** Its growth is 101%.

**Q.** With `Cc1ccc(Nc2nc(N)nc(CSCC(=O)NN)n2)cc1` as the molecule, how does the growth read?
**A.** Its growth is 95.7%.

**Q.** For `O=C(C(Br)Br)C(Br)C(Br)c1ccccc1` (stereo not given), which growth is on record?
**A.** The growth was 9.8% (active).

**Q.** For `CC(=O)CC/C=C(\C)[C@H](O)[C@H](C)C(=O)O[C@H]1C[C@H](C)C=C2C=C[C@@]3(C)O[C@@H](O)CC(=O)[C@]3(C)[C@H]21`, which growth is on record?
**A.** Its growth is -65.4% (active).

**Q.** How did the growth turn out when `CC12CCC(CC1)C(C)(C)O2` was run?
**A.** The growth was 108%.

**Q.** Which growth does the source give for `COc1ccc(-c2[nH]c3ccccc3c2C=C(C#N)C#N)cc1` here?
**A.** Its growth is -19.8% (active).

**Q.** For `CN(C)CCN1C(=O)c2ccc3c4c(ccc(c24)C1=O)C(=O)N(CCN=C=S)C3=O`, which growth is on record?
**A.** Its growth is -88.8% (active).

**Q.** With `OC(CCN1CCCCC1)(c1ccccc1)c1ccccc1` as the molecule, how does the growth read?
**A.** The growth was 101%.

**Q.** `C#CC(F)(F)[C@]1(O)CCC2C3CCC4=CC(=O)CCC4=C3[C@@H](c3ccc(N(C)C)cc3)C[C@@]21C` (stereo not given in full) was tested. Which growth did it give?
**A.** The growth was 101%.

**Q.** For `C[C@]12CCc3nc(Nc4cccc(O)c4)sc3C1=CC[C@@H]1[C@@H]2CC[C@]2(C)/C(=N\NC(N)=S)CC[C@@H]12`, which growth is on record?
**A.** The growth was -32.7% (active).

**Q.** How did the growth turn out when `COc1cc(Nc2ncc(F)c(Nc3ccc4c(n3)NC(=O)C(C)(C)O4)n2)cc(OC)c1OC` was run?
**A.** The growth was 27.7%.

**Q.** With `COCCNC1=C(Cl)C(=O)c2ccccc2C1=O` as the molecule, how does the growth read?
**A.** Its growth is 76.8%.

**Q.** Which growth does the source give for `CCCCn1c(=O)[nH]c(N)c(C(c2ccc(F)cc2)c2c(N)[nH]c(=O)n(CCCC)c2=O)c1=O` here?
**A.** Its growth is 51.2%.

**Q.** Which growth does the source give for `OC1CCc2c(-c3ccc4ncnc(N5CCc6cc(F)c(Cl)cc65)c4c3)cncc21` (stereo not given) here?
**A.** The growth was 9.18% (active).

**Q.** How did the growth turn out when `COc1cc2cc(Oc3ccc(NC(=O)Nc4cccc(C(F)(F)F)c4)cc3)c(C)nc2cc1OCCN(C)C` was run?
**A.** The growth was 79.6%.

**Q.** For `O=C(Nc1ccc(-n2cc(-c3ccncc3)c(-c3ccc(O)c(Cl)c3)n2)cc1)c1ccc(Cl)c(Cl)c1`, which growth is on record?
**A.** Its growth is 39.9%.

**Q.** For `CCn1c(SCc2ccc(C)cc2)nnc1-c1nn(-c2ccc(Cl)cc2Cl)c(-c2ccc(Cl)cc2)c1C`, which growth is on record?
**A.** The growth was 6.59% (active).

**Q.** Which growth does the source give for `COc1ccc(/C=C2\Oc3cc(OCCCCN4CCCC4)ccc3C2=O)cc1` here?
**A.** The growth was 74.5%.

**Q.** How did the growth turn out when `CN(C)CC(C)(CN(C)C)C(=O)/C=C/c1c(Cl)cccc1Cl` was run?
**A.** The growth was -82.6% (active).

**Q.** `CCOC(=O)CC(c1ccccc1)C(C#N)c1ccccc1` (stereo not given) was tested. Which growth did it give?
**A.** Its growth is 101%.

**Q.** Which growth does the source give for `CC1=C[S+](c2ccccc2)c2cccc3cc4ccccc4c1c23` (stereo not given) here?
**A.** The growth was -70% (active).

**Q.** Which growth does the source give for `CCCCCN(CCCCC)CCCCCCCCN1CCCc2ccccc21` here?
**A.** Its growth is 99.9%.

**Q.** For `CCCCCCCCCCN(CCCCCCCCCC)CC(=O)c1ccc2cc(Br)c3ccccc3c2c1`, which growth is on record?
**A.** Its growth is 100%.

**Q.** Which growth does the source give for `c1ccc(-c2oc(-c3ccccc3)c3ccccc23)cc1` here?
**A.** The growth was 109%.

**Q.** With `O=c1oc2ccccc2cc1-c1nn(-c2ccccc2)cc1-c1nn[nH]n1` as the molecule, how does the growth read?
**A.** Its growth is 104%.

**Q.** For `O=[N+]([O-])c1ccc(N2CCN=N2)cc1`, which growth is on record?
**A.** Its growth is 93.9%.

**Q.** How did the growth turn out when `CNC(=O)c1ccccc1Nc1nc(Nc2cc(OC)c(OC)c(OC)c2)ncc1Br` was run?
**A.** The growth was -46.6% (active).

**Q.** How did the growth turn out when `CN(CCCCN(C[C@H]1Cc2ncccc2CN1)[C@H]1CCCc2cccnc21)C1CCC(F)(F)CC1` was run?
**A.** Its growth is 95.3%.

**Q.** `OCc1ncc(-c2ccccc2)s1` was tested. Which growth did it give?
**A.** Its growth is 104%.

**Q.** With `O=C(/C=C(/C=C/c1coc2ccccc12)OB(F)F)/C=C/c1coc2ccccc12` as the molecule, how does the growth read?
**A.** Its growth is 112%.

**Q.** With `O=C(CSc1nc2ccc([N+](=O)[O-])cc2[nH]1)Nc1ccc(F)cc1` as the molecule, how does the growth read?
**A.** The growth was 22.3%.

**Q.** For `CCN(CC)CCOCC[C@H]1CC[C@H]2[C@@H]3[C@H](C)Cc4cc(OS(N)(=O)=O)ccc4[C@H]3CC[C@]12C`, which growth is on record?
**A.** The growth was -87.2% (active).

**Q.** How did the growth turn out when `CCCCSc1ncnc2c1ncn2C1CCCCO1` (stereo not given) was run?
**A.** The growth was 122%.

**Q.** For `COc1cc2cc(c1Cl)N(C)C(=O)C[C@H](OC(=O)[C@H](C)N(C)C(=O)CCS)C[C@]1(C)O[C@H]1[C@H](C)[C@@H]1C[C@@](O)(NC(=O)O1)[C@H](OC)/C=C/C=C(\C)C2`, which growth is on record?
**A.** Its growth is 42%.
